Data as given in PubChem BioAssay AID1259422 (The Scripps Research Institute Molecular Screening Center, 2018).
Out of some 640,000 compounds screened, about 9,300 (1.5%) were called active. The sample holds actives, similar compounds and a random draw of the others, so the mix is not that of the screen. Unmarked numbers belong to inactive results. Rule as the data show it: active = inhibition above about 32%; inactive = the rest.

Assay: TEAD-YAP interaction inhibition, primary screen, TEAD-YAP interaction inhibitor project, luminescence, HEK-TIYL cells (AID 1259422);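 also: 0% = median of test compound wells and 100% = reference inhibitor wells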
Conditions: TEAD-Gal4/YAP UAS-luciferase luminescence, at 9.12 µM, stronger effect = higher value
With `CC(=O)Nc1ccc(N2C(=O)c3ccc4c5c(ccc(c35)C2=O)C(=O)N(c2ccc(NC(C)=O)cc2)C4=O)cc1` the inhibition was 5.3%. With `Fc1cccc(-c2nnc3ccc4cc(C(F)(F)F)ccc4n23)c1` the inhibition was -12.5%. `COc1ccc(C(=O)NCC(=O)NNc2ncnc(N)c2[N+](=O)[O-])c(OC)c1` showed an inhibition of 11.1%. Compound `CCOC(=O)C1CCN(C(=O)/C(=C/c2ccco2)NC(=O)c2ccc(C)c(C)c2)CC1` has an inhibition of 3.59%. In the case of `CC1=C(C(=O)OCc2ccccc2)C(c2ccccc2F)CC(=O)N1` (stereo unspecified), the inhibition is reported as 0.13%. Compound `COc1ccc(-c2cn3c4ccccc4n(CCN4CCOCC4)c3n2)cc1` has an inhibition of -4.68%. For `CCN(Cc1ccccc1)S(=O)(=O)c1cc(C(=O)Nc2cccc(C)c2)ccc1F`, the inhibition was 51.1% (active). For `CCCN1C(=O)c2ccccc2NC1c1ccc(OC)c(COc2ccc(Cl)cc2)c1` (stereo unspecified), the inhibition was 1.41%. In the case of `CC(=O)Oc1cccc(C(=O)Nc2ccc(C)c(C)c2)c1`, the inhibition is reported as 62.5% (active). In the case of `CC(=O)C1=C(c2ccc(C(C)(C)C)cc2)N(C(C)=O)n2cnnc2S1`, the inhibition is reported as 84% (active). Work on `Cn1c(Nc2nc(NCCN3CCOCC3)c3ncn(-c4ccccc4)c3n2)nc2ccccc21` yielded an inhibition of 25.9%. Work on `O=C(Nc1cccnc1Cl)c1cc2nc3c(c(C(F)(F)F)n2n1)CCc1ccccc1-3` yielded an inhibition of 5.92%. Work on `COc1ccc(C[C@@H]2NC(=O)[C@@H]3C[C@H](NCc4cnn(-c5ccccc5F)c4)CN3C2=O)cc1` yielded an inhibition of 10.7%. With `COC(=O)c1sc(NC(=O)C2(C)CC2(Cl)Cl)c(C#N)c1C` (stereo unspecified) the inhibition was 38.3% (active). Compound `Cc1ccc2cccc(SCC(=O)Nc3ccc(Br)cc3)c2n1` has an inhibition of 17.4%. With `COc1ccc(-c2nc(C)cc(Nc3cc(OC)c(OC)c(OC)c3)n2)cc1` the inhibition was 46.8% (active). `Cc1cc(/C=C2/SC(=O)N(C)C2=O)c(C)n1-c1ccc(I)cc1` gave an inhibition of -24.8%. Work on `COc1cccc(NC(=O)Cn2c3ccccc3c(=O)c3cc(Cl)ccc32)c1` yielded an inhibition of 1.55%. Work on `Cn1c(/N=C/c2nc(-c3cccc4ccccc34)oc2O)nc2ccccc21` yielded an inhibition of -6.43%. `Nc1nc(SCC(=O)Nc2ccc3c(c2)C(=O)c2ccccc2C3=O)n[nH]1` showed an inhibition of -48.4%. In the case of `COc1cccc(OC)c1C(=O)Nc1ccc(C)cc1`, the inhibition is reported as -5.7%. Work on `Fc1ccc(C2C=C(c3cccs3)NC(=S)N2)cc1` (stereo unspecified) yielded an inhibition of 13.5%. With `CC(=O)Nc1ccc(NC(=O)c2sc3nc4c(cc3c2N)CCCCCC4)cc1` the inhibition was -8.57%. Compound `COc1ccc(CC(=O)Nc2ccc(-c3cn4c(C)csc4n3)cc2)cc1` has an inhibition of -12.5%. Work on `Cc1nc(NCCCN2CCOCC2)cc(-c2ccccn2)n1` yielded an inhibition of 5.82%. `Cc1ccc(NC(=O)/C(=C/c2ccc(Cl)cc2)NC(=O)c2ccco2)cc1` gave an inhibition of -3.43%. Compound `CCC(C)NC(=O)C(C(F)(F)F)(C(F)(F)F)C(F)(F)F` (stereo unspecified) has an inhibition of 4.25%. `O=[N+]([O-])c1ccc2cnn(-c3cccc(C(F)(F)F)c3)c2c1` showed an inhibition of -0.71%. In the case of `O=C(Nc1ccccc1F)c1cnc(N2CCN(c3ncccn3)CC2)c2ccccc12`, the inhibition is reported as 25.2%. With `N#Cc1c(-c2ccc(F)cc2)cc(C2CC2)nc1SCCN1C(=O)c2ccccc2C1=O` the inhibition was 7.65%. With `CC(=O)c1c(C)oc2c1cc(NS(=O)(=O)c1cccc3cccnc13)c1ccccc12` the inhibition was -0.78%. For `Cc1nc2ccc(Cc3ccc4nc(C)oc(=O)c4c3)cc2c(=O)o1`, the inhibition was -1.07%. In the case of `COc1cc(C(=O)Nc2ccc(Nc3nc(C)cc(N4CCCC4)n3)cc2)cc(OC)c1OC`, the inhibition is reported as 35.6% (active). For `COc1ccc(C)cc1S(=O)(=O)N1CCN(C)CC1`, the inhibition was 13.6%. `CN(C)C(=O)c1cc(CNCCCc2ccccc2)cc(NC(=O)c2ccccn2)c1` showed an inhibition of -3.43%. Work on `O=C(c1cccc2nc3ccccc3nc12)N1CCCCCC1` yielded an inhibition of -1.97%. With `CN(c1ncnc2c1cnn2-c1ccc(Cl)cc1)C1CCCCC1` the inhibition was 63.9% (active). Work on `Nc1nc(SC(c2ccccc2)c2ccccc2)nc2sc3c(c12)CCCC3` yielded an inhibition of 5.46%. For `CC1=C(C(=O)Nc2ccc(Cl)cc2)C(c2c(Cl)cccc2Cl)NC(=O)N1` (stereo unspecified), the inhibition was 37.4% (active). Compound `CCc1nnc2n1N(C(C)=O)C(c1ccc3c(c1)CCCC3)=C(C(C)=O)S2` has an inhibition of 10.8%. With `COc1cc(C(=O)N/N=C/c2cccs2)cc(OC)c1OC` the inhibition was 61.3% (active). Compound `CC(C)(C)NCCOc1ccccc1F` has an inhibition of 14.1%. Compound `O=C(CN(c1ccc(Cl)cc1Cl)S(=O)(=O)c1ccccc1)Nc1ccc(Cl)c(Cl)c1` has an inhibition of -0.39%. Compound `CCC(=O)N(CCO)Cc1cc2cc(CC)ccc2[nH]c1=O` has an inhibition of 10.6%. With `COc1ccc(C(=O)Nc2c3c(nn2-c2ccc(F)cc2)CS(=O)C3)c(OC)c1` (stereo unspecified) the inhibition was 0.99%. Compound `O=C(NC1CCN(Cc2ccccc2)CC1)c1ccc(-c2ccccc2)s1` has an inhibition of -22.3%.
